Source: PubChem
TIM10 inh = growth inhibitors of isogenic TIM10 control yeast, primary screen, counter-screen for tim10-1 yeast inhibitor project, luminescence, uHTS. S. cerevisiae TIM10 strain growth, BacTiter-Glo luminescence, 24 h. inhibition, % at 10 µM. 330,000 tested, 1.4% active. AID 463195, 2010;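 active = inhibition of 40% or more at the single tested concentration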;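 also: wild-type TIM10 isogenic control strain grown at permissive 25 °C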
V-ATPase pH = regulators of yeast V-ATPase proton pumping, primary screen, pHLuorin cytosolic pH fluorescence | S. cerevisiae | response, % at 10 µM | 350,000 tested, 0.37% active; in the data active = response mostly above about 7.3%, no sharp cut-off; inactive = mostly below about 5.4%; also: actives read high
NALP1 inh = NALP1 inflammasome inhibitors in reconstituted yeast, colorimetric, S. cerevisiae, triplicate retest. S. cerevisiae NALP1/ASC/caspase-1 growth, X-gal OD620, 72 h. inhibition, % at 10 µM. 280,000 tested, 0.61% active. AID 2071, 2009; in the data active = inhibition mostly above about 24%, no sharp cut-off; inactive = mostly below about 32%
tim10-1 inh = growth inhibitors of tim10-1 mutant yeast, primary screen, luminescence, uHTS | inhibition, % at 20 µM | S. cerevisiae tim10-1 ts strain growth, BacTiter-Glo, 24 h | 330,000 tested, 2.2% active;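 active = inhibition of at least 40%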;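 also: mutant grown at 25 °C; 0% = DMSO wells with yeast and 100% = wells holding no yeast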
tim23-1 inh = growth inhibitors of tim23-1 mutant yeast, primary screen, luminescence, uHTS. S. cerevisiae tim23-1 growth, BacTiter-Glo luminescence, 24 h. inhibition, % at 20 µM. 330,000 tested, 1.3% active. AID 463212, 2010;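 active = growth inhibition of the mutant yeast at or above 50%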;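 also: temperature-sensitive mutant grown at 25 °C; plate controls were DMSO-treated mutant yeast for no effect and medium wells lacking yeast for full effect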
NLRP3 yeast inh = NALP3 inflammasome inhibitors in reconstituted yeast, primary screen, luminescence, uHTS. Yeast reconstituted NLRP3/ASC/caspase-1, beta-gal luminescence, 24 h. inhibition, % at 10 µM. 330,000 tested, 0.39% active;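 active = inhibition of 50% or more; inactive = inhibition below 50%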;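 also: plate controls were induced DMSO wells for no effect and uninduced yeast grown without galactose for full effect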
tim10-1 conf = growth inhibitors of tim10-1 mutant yeast, confirmation, single concentration, luminescence, S. cerevisiae | shares compounds with tim10-1 inh | S. cerevisiae tim10-1 ts strain growth, BacTiter-Glo, 24 h | inhibition, % at 20 µM | 7,400 tested, 56% active | AID 463213, 2010;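 active = inhibition of yeast growth at or above a set limit in either of two repeat tests at 20 µM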;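 also: tim10-1 mutant grown at permissive 25 °C to find synthetic lethal compounds; 0% = DMSO yeast wells and 100% = medium wells without yeast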
tim10 confirm = growth inhibitors of wild-type TIM10 yeast, confirmation, counter-screen for tim10-1 synthetic lethality project, single concentration, luminescence, S. cerevisiae | inhibition, % at 10 µM | AID 463215, 2010 | 4,600 tested, 63% active | shares compounds with TIM10 inh | S. cerevisiae tim10 strain growth, BacTiter-Glo luminescence, 24 h;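 active = inhibition of yeast growth at or above a set limit in either of two replicates at 10 µM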;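 also: this counterscreen used the strain with wild-type TIM10; 0% = yeast with DMSO and 100% = medium wells lacking yeast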
* = called active by the depositor; · = not tested or not shown. An excerpt weighted towards active compounds, which were near 4.2% of everything screened.

SMILES	TIM10 inh	V-ATPase pH	NALP1 inh	tim10-1 inh	tim23-1 inh	NLRP3 yeast inh	tim10-1 conf	tim10 confirm
O=C(CCCCCN1C(=O)[C@@H]2Cc3ccccc3CN2C1=O)NCCc1ccccc1	-7	-5	9	28	25	22	·	·
COc1nnc(-c2ccc(N3CCCCC3)c(N)c2)c2ccccc12	49*	-2	·	44*	49	22	36*	40*
O=C(Cc1coc2ccc3ccccc3c12)N1CCCC1	-6	-4	2	24	9	8	·	·
Cc1ccc(OCC(=O)NCCNC(=O)c2cccnc2)cc1C	-11	0	-2	11	15	17	·	·
CCOc1ccc2nc(SCC(=O)N(CCOC)c3c(N)n(Cc4ccccc4)c(=O)[nH]c3=O)[nH]c2c1	0	3	·	6	5	24	·	·
CCOC(=O)CSC1=NC(=O)/C(=C\c2ccc(OC(C)=O)cc2)S1	51*	-1	-7	69*	46	7	69*	63*
COc1ccc(C(=O)Nc2nnc(-c3ccco3)s2)cc1	-1	2	44	0	7	6	·	·
CCOC(=O)c1c(NC(C)=O)sc2c(O)cccc12	50*	4	29	45*	17	6	17	38*
O=C(NCc1ccc2c(c1)OCO2)C1CCC(CNS(=O)(=O)c2ccc(Cl)cc2)CC1 (centres undefined)	-5	3	5	-6	2	3	·	·
CC1CCCC(NC(=O)CCC(=O)N2CCOc3ccccc32)C1C (centres undefined)	7	-2	7	11	10	13	·	·
N/C(Cc1ccc(Cl)cc1Cl)=N\OC(=O)Cc1ccc(Cl)cc1	85*	3	23	62*	47	38	55*	5
COc1ccc(/C=C2\CCc3ccccc3C2=O)cc1Cn1nc(C)cc1C	49*	0	9	45*	47	12	37*	40*
O=C(CCc1nnc(COc2ccccc2)o1)NCc1ccccc1C(F)(F)F	-7	5	5	0	16	3	·	·
N/C(Cc1ccc([N+](=O)[O-])cc1)=N\OC(=O)Cc1ccc(Cl)cc1	41*	2	17	66*	37	33	16	77*
CCN1CCN(C(=O)/C(C#N)=C/c2ccc(OC(F)F)cc2)CC1	1	3	14	9	-12	10	·	·
COc1ccccc1/C=C/C(=O)OCCN1C(=O)c2ccccc2C1=O	7	2	17	16	16	27	·	·
CCOc1ccc(Nc2cc(C)nc(-n3nc(C)cc3C)n2)cc1	42*	-3	7	44*	18	30	1	7
O=C1OC(c2ccc(F)cc2)=C/C1=C\c1ccc([N+](=O)[O-])o1	64*	·	-9	71*	-142	3	41*	59*
O=C(O)c1cccc(N/N=C/c2cn(-c3ccccc3)nc2-c2cccs2)c1	61*	-2	-21	47*	10	36	59*	65*
Cc1ccc2cc(C)c(N3CCN(c4ccccn4)CC3)nc2c1	43*	-1	18	53*	41	25	34*	38*
O=c1[nH]nc(Cc2ccccc2)c2ccccc12	-5	1	-2	11	0	19	·	·
Cc1ccc(NC(=O)c2ccc([N+](=O)[O-])o2)cc1C	13	2	-21	6	-19	4	·	·
Cc1ccc(-n2nc3c(=O)n(C(C)C(=O)NCCC4=CCCCC4)nc(C)c3c2C)cc1 (centres undefined)	-15	2	17	35	26	5	·	·
N/C(=N\OC(=O)c1ccco1)c1ccc(Cl)cc1	54*	-2	4	47*	49	8	47*	23
O=C(COc1cccc(NC(=O)c2cccc([N+](=O)[O-])c2)c1)c1ccc(F)cc1	19	1	-132	15	12	17	·	·
SMILES	TIM10 inh	V-ATPase pH	NALP1 inh	tim10-1 inh	tim23-1 inh	NLRP3 yeast inh	tim10-1 conf	tim10 confirm
COc1ccc(NC(=O)c2ccccc2Oc2ccccc2)c(OC)c1	-20	2	13	4	29	23	·	·
COc1ccccc1CN1CC(C(=O)NCc2ncccc2C)CCC1=O (centres undefined)	-3	0	19	-20	2	24	·	·
CCOC(=O)C(C(=O)OCC)C(Nc1ccc(Br)cc1)c1ccccc1 (centres undefined)	51*	-1	17	51*	45	49	39*	52*
CCOc1cc(/C=N/NC(=O)c2cc(-c3cccnc3)nc3ccccc23)ccc1O	44*	-1	-6	45*	39	-4	38*	28
COc1ccccc1NS(=O)(=O)c1ccc2oc(=O)ccc2c1	47*	-1	25	43*	30	4	21	44*
CCC(C)/C(C)=N/NC(=O)CSc1nc2ccccc2[nH]1 (centres undefined)	-5	4	17	9	13	8	·	·
Cc1ccccc1OCC(=O)NCC(=O)N/N=C/c1ccc(Br)o1	14	0	32	12	15	11	·	·
Cc1cc(NCc2ccccc2)nc(-c2ccccc2O)n1	66*	0	8	64*	47	2	49*	46*
Cc1ccccc1OCC(=O)N/N=C/c1ccc([N+](=O)[O-])o1	42*	6	30	45*	46	-3	35*	23
Cc1cc2c3c(c1)C1(SCC(=O)N1c1ccc(F)cc1)C(=O)N3C(C)(C)CC2C (centres undefined)	42*	-7	0	48*	45	8	40*	41*
CCCCN(CC)CCCNC(=O)c1cc2cc3ccc(OC)cc3nc2o1	66*	-4	-5	43*	47	15	44*	-21
COc1ccc(C)c2sc(N3CCCC3)nc12	44*	3	22	44*	46	28	33*	26
Fc1ccccc1CNC(=S)Nc1cccc(C(F)(F)F)c1	43*	2	15	47*	47	12	46*	2
O=C(CC1Sc2ccccc2NC1=O)NCc1ccc(Cl)cc1 (centres undefined)	16	-1	-5	13	-1	4	·	·
